In paper PMC5540273 (PLoS ONE, 2017):

Legend:
Conditions in all cases: concentration: 1 μM, replicates: in singlicate; n = 1
HPK1 = tested on: HPK1
HUNK = tested on: HUNK
ICK = tested on: ICK
IGF1R = tested on: IGF1R
IKK-alpha = tested on: T1, IKK-alpha
T1 construct: gene CHUK

IKK-beta = tested on: T2, IKK-beta
T2 construct: gene IKBKB

IKK-epsilon = tested on: T3, IKK-epsilon
T3 construct: gene IKBKE

INSRR = tested on: INSRR
INSR = tested on: INSR
IRAK1 = tested on: IRAK1
IRAK3 = tested on: IRAK3
IRAK4 = tested on: IRAK4
ITK = tested on: ITK
[1] = tested on: JAK1(JH1domain-catalytic)
[2] = tested on: JAK1(JH2domain-pseudokinase)
[3] = tested on: JAK2(JH1domain-catalytic)
[4] = tested on: JAK3(JH1domain-catalytic)
JNK1 = tested on: T4, JNK1
T4 construct: gene MAPK8

JNK2 = tested on: T5, JNK2
T5 construct: gene MAPK9

JNK3 = tested on: T6, JNK3
T6 construct: gene MAPK10
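Further: KINOMEscan kinase panel screen.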

Compound	%Inh (HPK1)	%Inh (HUNK)	%Inh (ICK)	%Inh (IGF1R)	%Inh (IKK-alpha)	%Inh (IKK-beta)	%Inh (IKK-epsilon)	%Inh (INSRR)	%Inh (INSR)	%Inh (IRAK1)	%Inh (IRAK3)	%Inh (IRAK4)	%Inh (ITK)	%Inh [1]	%Inh [2]	%Inh [3]	%Inh [4]	%Inh (JNK1)	%Inh (JNK2)	%Inh (JNK3)
Cn1cc(-c2ccc3c(c2)CCN3C(=O)Cc2ccccc2Cl)c2c(N)ncnc21 [GSK2608885]	64%	7%	5%	95.5%	0%	0%	37%	90.5%	48%	0%	32%	0%	4%	0%	2%	0%	56%	19%	55%	6%
COc1ccc(Nc2nccc(N3CCC(NC(=O)Nc4cc(C)ccc4C)C3)n2)cc1 (stereo not drawn) [GSK1379741]	36%	0%	13%	0%	0%	21%	0%	0%	0%	18%	19%	16%	10%	23%	0%	0%	0%	24%	0%	5%
O=C(NOCC1CC1)c1ccc(F)c(F)c1Nc1ccc(I)cc1Cl	12%	0%	100%	0%	46%	35%	0%	0%	0%	0%	0%	0%	0%	0%	0%	0%	0%	0%	0%	0%
O=C(Nc1cccc(-c2nn3ncccc3c2-c2ccnc(Nc3cccc(C(F)(F)F)c3)n2)c1)c1c(F)cccc1F [GSK299495]	35%	4%	8%	14%	33%	17%	0%	0%	0%	38%	0%	21%	23%	22%	0%	0%	0%	31%	27%	14%
NS(=O)(=O)c1cccc(-c2ccc3nccc(-c4cccc(S(N)(=O)=O)c4)c3c2)c1 [GW867253]	0%	17%	0%	0%	0%	0%	0%	6%	0%	12%	0%	0%	0%	0%	38%	8%	0%	30%	5%	0%
O=c1cc(N2CCOCC2)nc2n(Cc3cccc(Cl)c3Cl)c(C3CC3)nn12 [GSK2358994]	14%	0%	4%	0%	0%	0%	0%	0%	0%	0%	0%	0%	4%	9%	3%	6%	0%	19%	0%	0%
c1ccc(-c2cc(-c3c[nH]nc3-c3ccccn3)ccn2)cc1 [GW576604]	25%	16%	0%	19%	0%	0%	0%	0%	2%	7%	0%	9%	3%	17%	0%	6%	0%	35%	65%	70%
Fc1ccc(-c2ncn(CCCN3CCOCC3)c2-c2cccnc2)cc1 [SB-211743]	0%	44%	0%	0%	0%	0%	6%	8%	4%	0%	64%	0%	0%	20%	38%	21%	0%	26%	0%	0%
COc1cc2c(cc1OCCN1CCN(C)CC1)ncc1c3ccc(C#N)cc3[nH]c21	11%	0%	10%	0%	44%	29%	70%	0%	0%	97.2%	84%	100%	38%	0%	60%	52%	93.4%	19%	0%	0%
Cc1nnc(-c2ccc3ncc(-c4ccc(S(C)=O)cc4)n3c2)o1 (stereo not drawn)	0%	0%	22%	0%	15%	21%	0%	0%	2%	7%	23%	15%	7%	11%	0%	0%	0%	22%	18%	24%
Nc1nccc(-c2c(-c3ccc(F)cc3)ncn2C2CCN(CC(F)(F)F)CC2)n1 [SB-236560]	48%	0%	63%	0%	7%	0%	54%	21%	0%	29%	0%	0%	0%	0%	0%	0%	29%	63%	91.3%	89%
COc1cc2ncn(-c3cc(OCc4sccc4Cl)c(C(N)=O)s3)c2cc1OC [GSK448459]	52%	0%	12%	0%	0%	0%	0%	0%	0%	35%	0%	4%	12%	0%	0%	2%	0%	20%	11%	7%
CNc1ncnc2[nH]ncc12 [SKF-18355]	0%	34%	0%	0%	0%	0%	0%	0%	7%	9%	0%	0%	0%	0%	31%	20%	2%	8%	1%	0%
CSc1ccc(-c2cc3ncnc(SCC(=O)O)c3s2)cc1	0%	0%	0%	2%	6%	0%	0%	11%	0%	28%	0%	9%	0%	1%	0%	0%	0%	5%	10%	0%
CN1c2ccc(CNc3ccc(F)cc3)cc2-c2c(cnn2C)S1(=O)=O	17%	34%	0%	0%	0%	0%	0%	0%	0%	0%	0%	0%	0%	2%	20%	0%	0%	0%	0%	0%
Cc1nnc(-c2ccc(C)c(-c3ccc(C(=O)Nc4ccc(NS(C)(=O)=O)cc4)cc3)c2)o1 [GW702865]	0%	15%	0%	17%	0%	0%	31%	0%	0%	17%	0%	0%	0%	9%	0%	0%	0%	0%	0%	0%
NS(=O)(=O)c1cccc(-c2ccc3ncc(N4CCOCC4)nc3c2)c1 [GSK1535721]	37%	0%	0%	2%	0%	0%	34%	0%	7%	1%	0%	11%	3%	8%	5%	0%	0%	3%	0%	0%
CC(C)Oc1ccc2c(-c3ccnc(Nc4ccc(N5CCN(C)CC5)cc4)n3)cnn2n1 [GW696155]	54%	0%	49%	0%	100%	100%	54%	0%	21%	99.9%	94.2%	60%	0%	48%	93.5%	99.4%	100%	100%	99.7%	99.9%
Cc1c2ccc(N(C)c3ccnc(Nc4cccc(S(N)(=O)=O)c4)n3)cc2nn1Cc1ccccc1.Cl.Cl [GW787226]	76%	30%	0%	34%	0%	0%	2%	58%	25%	0%	36%	0%	0%	36%	26%	31%	0%	0%	0%	0%
Cc1ccc(NC(=O)c2ccnc(N3CCN(C)CC3)c2)cc1-c1ccc(C(=O)NCC2CC2)cc1 [GW775604]	0%	34%	0%	0%	0%	0%	0%	0%	0%	0%	0%	0%	0%	0%	27%	2%	0%	0%	0%	0%
Cc1cccc(-c2nc(-c3ccc(S(C)(=O)=O)cc3)sc2-c2ccncc2)c1	0%	0%	0%	7%	0%	1%	0%	7%	8%	18%	33%	15%	19%	15%	17%	0%	6%	26%	28%	33%
